Bioassay records (PubChem)
Most compounds without a hit are left out; they make up all but 3.1% or so of the library.
MITF act: activators of MITF-driven TRPM1 promoter reporter, primary screen, cell-based, SK-MEL-5, luciferase, single point. SK-MEL-5 TRPM1-promoter luciferase, 24 h; % of positive control, neutral wells = 0. activation, % at 12.5 µM. 0.75% of 300,000 active. AID 588334, 2011;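 active = mean activation of at least 80% with every replicate also reaching 80%; inconclusive = mean reaches 80% but some replicate falls short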;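 also: 0% = neutral control wells and 100% = parthenolide positive control wells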
Rtt109 Vps75: inhibitors of C. albicans Rtt109/Vps75 HAT, primary screen, biochemical, ThioGlo CoA-SH fluorescence, plate reader | Histone acetyltransferase RTT109 (Candida albicans (strain SC5314 / ATCC MYA-2876)), … | purified Rtt109/Vps75, 4 h | 0.16% of 330,000 active | inhibition, % at 34.9 µM;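 active = inhibition of at least 50% in every replicate; inconclusive = best replicate reaches 50% inhibition but some replicates fall short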
Target sequence (Q5AAJ8 whole entry, looked up): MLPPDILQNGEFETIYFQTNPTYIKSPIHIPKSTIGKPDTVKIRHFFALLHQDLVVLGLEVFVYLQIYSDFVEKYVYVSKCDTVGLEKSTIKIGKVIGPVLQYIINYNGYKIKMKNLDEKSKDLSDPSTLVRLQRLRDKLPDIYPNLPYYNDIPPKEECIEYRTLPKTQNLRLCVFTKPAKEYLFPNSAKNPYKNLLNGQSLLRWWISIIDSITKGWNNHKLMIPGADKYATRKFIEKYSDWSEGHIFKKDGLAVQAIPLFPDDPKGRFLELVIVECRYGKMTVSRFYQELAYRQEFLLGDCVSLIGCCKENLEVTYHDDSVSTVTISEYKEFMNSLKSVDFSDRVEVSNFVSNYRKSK
Statin myotox sup: suppressors of statin myotoxicity in C2C12 myotubes, primary screen, cell-based, single point, plate reader. C2C12 myotubes + simvastatin, ATP luminescence, 48 h; scaled: DMSO 0, geranylgeraniol control 100. 0.78% of 330,000 active. rescue of ATP level, % at 7.49 µM. AID 602340, 2012;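 active = mean ATP rescue above about 67%, or every replicate alone reaching that limit, limit read from the data, passing the limit was not always enough; inconclusive = no clear call, values can overlap the other calls; inactive = mean under the limit and some replicate under it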;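 also: myotubes were challenged with 10 µM simvastatin during compound exposure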
Wnt bcat act: Wnt/beta-catenin pathway activators, primary screen, cell-based, plate reader, single point; Wnt/beta-catenin reporter cell assay, activator; 1.2% of 300,000 active; AID 743398, 2014; activation, % at 9.35 µM; in the data active = activation above about 30%, passing the limit was not always enough; inconclusive = no clear call, values can overlap the other calls;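 also: 0% = neutral control wells and 100% = positive control wells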
esBAF inh: Bmi1 luciferase reporter increase in mESCs, primary screen, esBAF inhibitor project, mouse ES cells, Bmi1 luciferase knock-in, single point; reporter increase, % at 12.5 µM; 24 h; 100% = twice the neutral-well signal; AID 602393, 2012; 2% of 350,000 active; in the data active = activation above about 40%; inconclusive = no clear call, values can overlap the other calls;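 also: 0% = median of the plate's neutral control wells and 100% = double that signal; a rise in the Bmi1 reporter signal indicates esBAF inhibition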
* = called active by the depositor; ? = inconclusive; . = no result shown.

SMILES | MITF act | Rtt109 Vps75 | Statin myotox sup | Wnt bcat act | esBAF inh
CN(C)c1ccc(NC(=O)Cn2cc3c(n2)CCCC3)cc1 | 2.8 | -3.0 | -10.7 | 7.5 | 43.8*
Cc1nn(Cc2ccccc2Cl)c2sc(C(=O)NCc3ccc4c(c3)OCO4)cc12 | 7.1 | 1.0 | 125.5* | . | 4.2
O=C(Cn1nnc(-c2ccc(OCc3ccccc3F)cc2)n1)N1CCOCC1 | 75.8 | -12.0 | 5.3 | . | 41.0*
CSc1ccccc1OCc1cc(C(=O)NC(C)c2cnn(C)c2)no1 (stereo not given) | 70.2 | -4.1 | 1.2 | 13.6 | 53.9*
COc1ccccc1C(=O)Nc1ccc(OCC(=O)N2CC(C)CC(C)C2)cc1 (stereo not given) | 18.2 | 53.5* | 6.0 | -1.6 | 10.1
O=C(N[C@H]1CC[C@@H](CCn2cc(-c3ccccn3)nn2)O[C@H]1CO)c1cccnc1 | . | . | 3.3 | . | -2.7
Cc1ccc(C)c(Nc2nc(-c3cccnc3)cs2)c1 | 19.9 | 0.6 | -17.4 | 13.5 | 18.1
O=c1[nH]c2ccccc2nc1/C=C/c1ccc(Cl)cc1 | 66.3 | 1.6 | 119.8* | 14.7 | 45.1*
C[C@H]1CN([C@@H](C)CO)C(=O)c2cc(-c3ccc(F)cc3)cnc2O[C@@H]1CN(C)C(=O)Nc1ccc(F)cc1 | . | . | 26.2 | . | 1.1
Cc1ccc(SCc2cn3c(C)csc3n2)cc1 | 84.0* | 5.3 | -10.6 | 1.0 | 6.6
CN(C)CCCNC(=O)[C@@H]1[C@@H](CO)[C@@H]2Cn3c(cccc3=O)[C@@H]2N1C(=O)Nc1ccccc1 | . | . | 9.7 | . | 9.7
COc1ccc(NC(=O)N(C)C[C@H]2Oc3c(NS(=O)(=O)c4ccc(F)cc4)cccc3C(=O)N([C@H](C)CO)C[C@H]2C)cc1 | . | . | 14.7 | . | -2.4
CNC(=O)C[C@H]1CC[C@@H]2[C@H](COc3ccc(NC(=O)c4cccc(F)c4)cc3C(=O)N2C)O1 | . | . | -3.8 | . | 2.6
C[C@@H]1CN([C@@H](C)CO)C(=O)c2cc(-c3ccc(F)cc3)cnc2O[C@H]1CN(C)C(=O)Nc1ccc(F)cc1 | . | . | 32.7 | . | 4.6
CCSc1ccccc1C(=O)Nc1ccc([N+](=O)[O-])cc1OC | -2.1 | 55.3* | . | 0.1 | .
Cc1ccnc(NC(=O)c2ccc(Cl)c(S(=O)(=O)N3CCCC3)c2)c1 | 45.9 | -1.9 | . | 11.0 | .
O=C(NCc1ccccc1)c1ccc(-c2cn[nH]c2)c2ccoc12 | . | . | -7.5 | 9.5 | 57.2*
CCOc1ccc(C(=O)Nc2cccc(-c3ccc(N4CCOCC4)nn3)c2)cc1OCC | 106.3* | -0.8 | -25.8 | 22.4 | 64.0*
CC(C)C#Cc1cnc2c(c1)C(=O)N([C@H](C)CO)C[C@H](C)[C@@H](CN(C)C(=O)Nc1cccc(F)c1)O2 | . | . | 22.3 | . | 12.1
O=S1(=O)CCN2C(c3ccc4c(c3)CCCC4)=CSC2=N1 | 1.1 | -1.6 | 5.7 | -0.9 | 12.0
C[C@H](CO)N1C[C@H](C)[C@@H](CN(C)Cc2ccc(-c3ccccc3)cc2)Oc2c(NS(=O)(=O)c3ccc(Cl)cc3)cccc2C1=O | . | . | 2.0 | . | -6.3
COc1ccc(C(=O)Nc2cc(OC)c(NC(=O)c3ccco3)cc2OC)cc1 | -7.5 | 57.3* | . | -0.8 | .
COc1ccc(/C=C/C(=O)O/N=C(\N)c2ccccc2)cc1OC | 40.3 | 8.9 | . | 46.2* | .
CN(C)C(=O)[C@@H]1[C@@H](CO)[C@@H]2Cn3c(ccc(C4=CCCC4)c3=O)[C@H]1N2C(=O)Nc1ccccc1 | . | . | -5.9 | . | -2.2
O=C(C[C@@H]1C=C[C@@H](NS(=O)(=O)c2ccccc2)[C@H](CO)O1)NCc1ccncn1 | . | . | -5.2 | . | 0.3
SMILES | MITF act | Rtt109 Vps75 | Statin myotox sup | Wnt bcat act | esBAF inh
Clc1cccc(-c2ccc(-c3nc4ccccn4c3NCc3ccccc3)cc2)c1 | 18.6 | 7.8 | 0.9 | 31.2* | 49.7*
COC(=O)c1cccc(NC(=S)Nc2ccccc2Cl)c1 | 18.0 | 3.8 | 4.5 | 0.8 | -2.5
CC(=O)Cc1nsc(NC(=O)c2cccc(F)c2)n1 | 17.7 | -3.5 | -5.0 | . | 61.1*
CC(C)c1cc(C(=O)NCCc2ccccc2)no1 | 65.4 | 11.5 | 1.9 | 39.2* | 24.3
COc1ccc(-c2ccc3c(c2)[C@H]2[C@H](CCN2S(=O)(=O)c2ccc(OC)cc2)[C@H](CO)N3)cc1 | . | . | -26.8 | . | 3.2
CCOC(=O)c1ccccc1N/C=C/C(=O)c1ccccc1 | -6.9 | 2.3 | -3.8 | 54.4* | 1.9
O=C(Nc1ccc(Oc2ccccc2)cc1)C1CCCO1 (stereo not given) | 79.9 | . | 7.1 | . | 51.6*
CCCN(C)C[C@@H]1Oc2cc(-c3cccc(F)c3)ccc2S(=O)(=O)N([C@@H](C)CO)C[C@@H]1C | . | . | -3.2 | . | -2.6
CCOC(=O)c1sc(NC(=O)CN(CC(C)C)CC(C)C)c(C(=O)OCC)c1C | -1.2 | -12.8 | 73.9* | -2.8 | -6.2
COCC#Cc1ccc2c(c1)O[C@H](CN(C)S(=O)(=O)c1ccc(F)cc1)[C@H](C)CN([C@@H](C)CO)S2(=O)=O | . | . | 2.5 | . | 0.7
Cc1nnc2sc(-c3ccc(N(C)C)cc3)nn2c1=O | 108.7* | -1.1 | -1.7 | 24.4 | -11.4
Cc1ccc(-c2nnc(-c3ccccc3)c(-c3ccccc3)n2)cc1 | 11.5 | 3.4 | . | -1.5 | .
CCOC(=O)c1c(Nc2ccccc2)sc(/C=C2\C=Nc3ccccc32)c1O | -7.1 | 1.2 | -55.2 | . | -7.9
Cc1ccc2c(C)c(C(=O)N3CCN(Cc4ccc5c(c4)OCO5)CC3)oc2c1C | 50.0 | 4.4 | 8.8 | 8.3 | 78.8*
COc1ccc(S(=O)(=O)Nc2cccc3c2O[C@H](CN(C)S(=O)(=O)c2ccc(Cl)cc2)[C@H](C)CN([C@@H](C)CO)C3=O)cc1 | . | . | 91.0* | . | 5.6
CCCn1c(=N)n(CC(=O)C(C)(C)C)c2ccccc21 | . | -14.1 | -17.5 | -2.0 | -0.8
CC1CCN(C(=O)CNC(=O)c2ccc(Br)o2)CC1 | 71.2 | 4.2 | -1.5 | 37.6* | 26.9
CCN(CCn1cccn1)C(=O)c1cc(COc2cc(C)ccc2C)on1 | 61.0 | -2.4 | 0.0 | ? | 69.7*
C[C@H]1CCCCO[C@@H](CN(C)C(=O)NC2CCCCC2)[C@@H](C)CN([C@@H](C)CO)C(=O)c2cc(NC(=O)c3ccccc3)ccc2O1 | . | . | . | . | 1.4
Brc1ccc(-c2noc(CCc3ccccc3)n2)o1 | 38.2 | -0.6 | 3.4 | 13.7 | 50.0*
O=C(CCc1nnc(C2CCCCC2)o1)N1CCN(c2ccccc2F)CC1 | 73.6 | 0.0 | . | 32.9* | .
Cc1noc(C)c1S(=O)(=O)N(C)C[C@H]1OCCCC[C@H](C)Oc2ccc(NC(=O)Nc3ccc4c(c3)OCO4)cc2C(=O)N([C@@H](C)CO)C[C@@H]1C | . | . | . | . | -2.5
CCCc1ccc2oc(C(=O)N3CCC(O)CC3)c(C)c2c1 | 54.7 | 12.7 | 1.1 | 0.4 | ?
O=C(c1ccco1)N1CCN(c2ccc(N3CCCCC3)nn2)CC1 | 99.4* | 1.0 | 0.4 | 31.4* | ?
